# Results taken from PubChem BioAssay (EPA / NIEHS).
# Results filed as inconclusive are left out. Activity calls are given as the source filed them. How the source made its calls, unless noted: active means hit-call score of the fitted dose curve at least 0.9, where 1 is the maximum; inactive means score below 0.9.
# Experiments:
# TTR (gene 7276) = experiment: CCTE_GLTED_hTTR_0.125uM: CCTE's human Transthyretin (hTTR) Inhibition Assay, with 0.125uM TTR, Great Lakes Toxicology and Ecology Division (GLTED) Lab (AID 2284431);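 further: hits lower the fluorescence signal relative to DMSO baseline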
# Summary of the method: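 TTR at 0.125uM incubated 2 h with test chemical; displacement of bound ANSA read by fluorescence (ex 380, em 475). Activity is signal loss versus DMSO baseline.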
# [1] = tested on: SRY-box transcription factor 17 (SOX17) Protein Expression, Deisenroth Lab, SOX17 (gene 64321); experiment: CCTE_Deisenroth_DEVTOX-GLR_Pluri_SOX17: CCTE's DevTox GLR-Pluri Assay Evaluation of SRY-box transcription factor 17 (SOX17) Protein Expression, Deisenroth Lab (AID 2284427; active means hit-call score of the fitted dose curve at least 0.9, where 1 is the maximum)
# Summary of the method: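 The endpoint is SOX17+ cells as a fraction of cell count, corrected for the 0.2% DMSO control and obtained by high-content fluorescence imaging of fixed cells. Cells were RUES2-GLR under a 48-hour endoderm differentiation, dosed twice at 24-hour intervals over 1 nM–200 uM.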
# [2] = tested on: SRY-box transcription factor 2 (SOX2) Protein Expression, Deisenroth Lab, SOX2 (gene 6657); experiment: CCTE_Deisenroth_DEVTOX-GLR_Pluri_SOX2: CCTE's DevTox GLR-Pluri Assay Evaluation of SRY-box transcription factor 2 (SOX2) Protein Expression, Deisenroth Lab (AID 2284428)
# Summary of the method: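 Percent SOX2+ cells (SOX2+ count per total cells, fluorescent imaging) in RUES2-GLR human pluripotent line, expressed relative to 0.2% DMSO. Compounds dosed twice at 24 h intervals during 48 h, 1 nM - 200 uM, 10 concentrations.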
# [3] = tested on: Brachyury (BRA) Protein Expression, Deisenroth Lab, TBXT (gene 6862); experiment: CCTE_Deisenroth_DEVTOX-GLR_Pluri_BRA: CCTE's DevTox GLR-Pluri Assay Evaluation of Brachyury (BRA) Protein Expression, Deisenroth Lab (AID 2284429; active means hit-call score of the fitted dose curve at least 0.9, where 1 is the maximum)
# Procedure: CCTE_Deisenroth_DEVTOX-GLR_Pluri assay is a cell-based, multiplex-readout assay that uses RUES2-GLR, a human pluripotent cell line, with measurements taken at 48 hours after chemical dosing in a 384-well microplateCCTE_Deisenroth_DEVTOX-GLR_Pluri_BRA is 1 of 4 assay components calculated from the CCTE_Deisenroth_DEVTOX-GLR_Pluri assay and it measures an the percentage of cells in an mesoderm state. Using a type of inducible fluorescent protein reporter, gain-of-signal activity can be used to understand changes in gene expression with fluorescent microscopy. The percentage of BRA+ cells are determined by calculating the number of BRA+ cells divided by the cell count. To generalize the intended target to other relatable targets, this assay component is annotated to the transcription factor intended target family, where the subfamily is T-box protein.Data from the assay component CCTE_Deisenroth_DEVTOX-GLR_Pluri_BRA was analyzed as 1 assay endpoint. The endpoint is the percent BRA+ cell population minus the 0.2% DMSO control in the CCTE_Deisenroth_DEVTOX-GLR_Pluri assay. Furthermore, this assay endpoint can be referred to as a secondary readout, because this assay has produced multiple assay endpoints where this one serves as a measure of mesoderm differentiation.
# All assay protocols are aligned to the DevTox GLR-Endo assay workflow. […]
# [4] = CCTE_Deisenroth_DEVTOX-GLR_Pluri_CellCount: Viability Assessment in CCTE's DevTox GLR-Pluri Assay Evaluation of Total Cell Counts, Deisenroth Lab (AID 2284430)
# Summary of the method: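 RUES2-GLR human pluripotent cells, seeded 24 h, then differentiated 48 h with two chemical exposures 24 h apart; 10-point series 1 nM - 200 uM. Fixed, nuclear-stained, imaged (5 fields/well); nuclei count as % change vs 0.2% DMSO.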
smiles,measurement,setting,value
CCCCCCCCCCCCOCCOS(=O)(=O)O,AC50,TTR (gene 7276),6.09 µM (active)
O=c1cc(-c2ccc(O)cc2)oc2cc(O)cc(O)c12,AC50,TTR (gene 7276),0.035 µM (active)
O=S(=O)(O)c1cc(S(=O)(=O)O)c2c(N=Nc3ccccc3)c(O)ccc2c1,AC50,TTR (gene 7276),12 µM (active)
CC(C)Cc1ccc(C(C)C(=O)O)cc1 (stereo unspecified),outcome,[1],inactive
same,outcome,[2],inactive
same,outcome,[3],inactive
same,outcome,[4],inactive
CCCCCCOc1ccc(O)cc1,AC50,TTR (gene 7276),3.47 µM (active)
CCCCCCCCCOS(=O)(=O)O,AC50,TTR (gene 7276),8.43 µM (active)
C#C[C@]1(O)CC[C@H]2[C@@H]3CCc4cc(O)ccc4[C@H]3CC[C@@]21C,AC50,TTR (gene 7276),2.73 µM (active)
O=C(O)c1ccccc1O,outcome,[1],inactive
same,outcome,[2],inactive
same,outcome,[3],inactive
same,outcome,[4],inactive
CCCCCCCCOC(=O)c1ccc(O)cc1,AC50,TTR (gene 7276),2.77 µM (active)
CCCCCCCCOS(=O)(=O)O,AC50,TTR (gene 7276),10.6 µM (active)
